Among the test systems are HCT-15 colon; HT29 colon; SNB-75 CNS; SNB-19 CNS; U251 CNS; PC-3 prostate; SK-MEL-5 melanoma; UACC-62 melanoma; LOX IMVI melanoma; SK-MEL-28 melanoma; SK-MEL-2 melanoma; EKVX NSCLC; SN12C renal; UO-31 renal; TK-10 renal; ACHN renal; CAKI-1 renal; A498 renal; CCRF-CEM leukemia; MOLT-4 leukemia.
Assay in all cases: NCI-60 one-dose screen, 48 h (100 = growth as untreated, 0 = no growth, -100 = all killed)
Common to all, as to details: 10 µM unless noted

This is part of a sample that, as a whole, favours compounds with a hit. Of some 83,000 tested, about 20% had one in any assay.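 Testing used 96-well plates and a 48-hour single-concentration exposure. Example: -40 means 40% of the starting cells died.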 A number with no mark means an inactive call. The source made the active and inactive calls. The calls were made as follows: active = growth percent below 10; inactive = the rest.

Regarding `COC1CC(O)C2=C(CC3C(/C(C)=C\CC=C(C)C)CCC3(C)O2)C1=O` (configuration not stated), the growth with HCT-15 colon is 110%; with HT29 colon, 99.4%; in the test with SNB-75 CNS, 107%; with SNB-19 CNS, 103%; in the test with U251 CNS it was 99%; in the test with PC-3 prostate it was 93.6%. Moreover, the growth was 99.2% with SK-MEL-5 melanoma; 94.9% with UACC-62 melanoma; 106% in the test on LOX IMVI melanoma; 119% in the test with SK-MEL-28 melanoma; 96.9% in the test on SK-MEL-2 melanoma; 105% in the test on EKVX NSCLC. In addition, the growth in the test with SN12C renal is 107%; in the test with UO-31 renal, 89.6%; in the test with TK-10 renal it was 92.4%; with ACHN renal, 111%; in the test on CAKI-1 renal, 107%; with A498 renal it was 103%. Besides, the figures for the growth in the test with CCRF-CEM leukemia and in the test on MOLT-4 leukemia were 88.1% and 92.2%, respectively.

With `COc1ccc(Nc2nc(Nc3cc(C)[nH]n3)c3cc(OC)c(OC)cc3n2)cc1`, the growth in the test on HCT-15 colon was -83.1% [20 µM] (active); in the test with HT29 colon, -61.2% [20 µM] (active); in the test with SNB-75 CNS it was -94.5% [20 µM] (active); in the test on SNB-19 CNS, -99.2% [20 µM] (active); in the test with U251 CNS, -69.8% [20 µM] (active); with PC-3 prostate, -80.7% [20 µM] (active). In addition, the growth is -84.7% [20 µM] (active) in the test with SK-MEL-5 melanoma; -98.9% [20 µM] (active) in the test on UACC-62 melanoma; -92.6% [20 µM] (active) in the test on LOX IMVI melanoma; -95.9% [20 µM] (active) in the test with SK-MEL-28 melanoma; -68.6% [20 µM] (active) in the test with SK-MEL-2 melanoma; -79.5% [20 µM] (active) in the test with EKVX NSCLC. Besides, the growth in the test on SN12C renal was -90.4% [20 µM] (active); in the test on UO-31 renal, -100% [20 µM] (active); with TK-10 renal, -86.6% [20 µM] (active); in the test with ACHN renal, -100% [20 µM] (active); in the test with CAKI-1 renal, -100% [20 µM] (active); in the test on A498 renal it was -98.7% [20 µM] (active). In addition, the growth with CCRF-CEM leukemia is -38.9% [20 µM] (active); in the test on MOLT-4 leukemia, -57.1% [20 µM] (active).

For the compound `Cn1cc(-c2nc(-c3c[nH]c4ccncc34)cs2)c2cc(F)ccc21`, the growth with HCT-15 colon is -81.8% (active); with HT29 colon, -80.4% (active); in the test on SNB-75 CNS, -95% (active); in the test on SNB-19 CNS, -80.3% (active); in the test with U251 CNS, -89.1% (active); with PC-3 prostate, -73.1% (active). For the same compound, the growth in the test with SK-MEL-5 melanoma is -97.9% (active); with UACC-62 melanoma it was -85.7% (active); with SK-MEL-28 melanoma, -95.1% (active); with SK-MEL-2 melanoma, -58.7% (active); with EKVX NSCLC it was -75.4% (active); with SN12C renal it was -87.9% (active). In addition, the growth in the test with UO-31 renal was -93.2% (active); in the test with TK-10 renal it was -49.3% (active); in the test on ACHN renal, -99.6% (active); with CAKI-1 renal it was -90.9% (active); with A498 renal, -63.5% (active); with CCRF-CEM leukemia it was -41.6% (active). Also, the growth in the test with MOLT-4 leukemia was -58.3% (active).

`CC1(C)CC[C@]2(CO)CC[C@]3(C)C(=CC[C@@H]4[C@@]5(C)CCNCC(C)(C)[C@@H]5CC[C@]43C)[C@@H]2C1`: the growth with HCT-15 colon was 5.97% (active); with HT29 colon it was 12%; in the test on SNB-75 CNS, 79.4%; in the test on SNB-19 CNS, 96.9%; with U251 CNS it was 56.6%; in the test with PC-3 prostate, 59%. Moreover, the growth was 71.6% in the test with SK-MEL-5 melanoma; 94.2% with UACC-62 melanoma; 76% with LOX IMVI melanoma; -29% (active) in the test on SK-MEL-28 melanoma; 53.7% in the test on SK-MEL-2 melanoma; 97.5% with EKVX NSCLC. For the same compound, the growth in the test on SN12C renal was 80.5%; in the test with UO-31 renal, 75.3%; in the test on TK-10 renal, 95%; in the test with ACHN renal, 88%; in the test with CAKI-1 renal it was 67.3%; in the test on A498 renal, 84.2%. In addition, the growth in the test on CCRF-CEM leukemia is 73.8%; in the test with MOLT-4 leukemia it was 49.3%.

As for `COc1cc2c(c(OC)c1OC)CCC(c1cccc(C(=O)Nc3ccccc3Br)c1)O2` (configuration not stated), the growth was 92% with HCT-15 colon; 82.4% in the test on HT29 colon; 65.8% in the test with SNB-75 CNS; 90.1% with SNB-19 CNS; 90.7% in the test on U251 CNS; 76.1% in the test on PC-3 prostate. Further, the growth in the test with SK-MEL-5 melanoma is 86.3%; with UACC-62 melanoma, 66.2%; in the test on LOX IMVI melanoma, 90.2%; in the test with SK-MEL-28 melanoma, 94.6%; with SK-MEL-2 melanoma, 87.8%; in the test with EKVX NSCLC, 90.1%. In addition, the growth is 85.4% in the test with SN12C renal; 67.3% in the test on UO-31 renal; 87.5% in the test with TK-10 renal; 86.2% in the test with ACHN renal; 95.4% with CAKI-1 renal; 56.6% with A498 renal. Further, the growth with CCRF-CEM leukemia was 86.1%; in the test with MOLT-4 leukemia it was 50.4%.

On to `Cc1ccc(-c2nnc(SCc3nc(N)nc(Nc4ccccc4F)n3)n2-c2ccccc2)cc1`, for which the growth is 91.3% with HCT-15 colon; 98.5% with HT29 colon; 102% in the test with SNB-75 CNS; 91.8% in the test on SNB-19 CNS; 92.8% in the test on U251 CNS; 87.7% in the test on PC-3 prostate. For the same compound, the growth with SK-MEL-5 melanoma is 91.5%; with UACC-62 melanoma, 86%; in the test with SK-MEL-28 melanoma, 97.5%; with SK-MEL-2 melanoma, 95.4%; in the test on EKVX NSCLC it was 94.2%; in the test on SN12C renal it was 95.6%. Moreover, the growth with UO-31 renal was 70.4%; in the test with TK-10 renal it was 100%; in the test on ACHN renal, 92%; in the test on CAKI-1 renal, 85.2%; in the test with A498 renal it was 55.3%; in the test with CCRF-CEM leukemia it was 90.2%. For the same compound, in the test on MOLT-4 leukemia, the growth was 70.2%.

On to `Cc1nc2cccc(NCc3ccc(C(=O)NO)cc3)c2c(=O)n1-c1ccccc1`, for which the growth with HCT-15 colon is 31.3%; in the test on HT29 colon it was 26.4%; in the test on SNB-75 CNS, 42.6%; in the test on SNB-19 CNS, 40.8%; with U251 CNS it was -16.7% (active); with PC-3 prostate, 27%. Besides, the growth with SK-MEL-5 melanoma was 8.27% (active); in the test with UACC-62 melanoma, -17.7% (active); with SK-MEL-28 melanoma, 35.7%; in the test with SK-MEL-2 melanoma, 61.7%; in the test on EKVX NSCLC, 61.8%; in the test on SN12C renal it was 63.2%. Also, the growth is 17% in the test with UO-31 renal; 15.9% with TK-10 renal; 30.5% with ACHN renal; 28% in the test on CAKI-1 renal; 41.3% in the test on A498 renal; 13.4% with CCRF-CEM leukemia. Further, in the test with MOLT-4 leukemia, the growth is 11.5%.

As to `CCCCCN(CCCCC)CC(O)c1c(Cl)ccc2ccccc12` (configuration not stated), the growth is 55.8% in the test with HCT-15 colon; 31.4% in the test on HT29 colon; 92% in the test with SNB-75 CNS; 92.3% in the test on SNB-19 CNS; 80.3% in the test on U251 CNS; 75.2% in the test on PC-3 prostate. In addition, the growth is 72.8% in the test on SK-MEL-5 melanoma; 59.7% in the test with UACC-62 melanoma; 71.6% with LOX IMVI melanoma; 97.3% in the test with SK-MEL-28 melanoma; 93.4% in the test with SK-MEL-2 melanoma; 62.5% in the test on EKVX NSCLC. Moreover, the growth with SN12C renal is 70.2%; in the test on UO-31 renal, 37.2%; in the test on TK-10 renal, 98.1%; in the test on ACHN renal it was 54.7%; in the test with CAKI-1 renal, 60%; with A498 renal it was 68.3%. For the same compound, the growth is 67.2% in the test with CCRF-CEM leukemia and 54% with MOLT-4 leukemia.

Values taken from PubChem BioAssay (NCI).
